The panel holds about 83,000 compounds, 20% with a hit somewhere; the sample as a whole holds those more often.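 How to read the values: 0–100, growth inhibition (40 = 60% inhibited); 0, no net growth; -100 to 0, cell death (-40 = 40% of starting cells died; -100 = all dead).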 Active and inactive are the calls of the source. How the source made its calls: active means growth percent below 10; inactive means the rest.
What was measured:
Assay in all cases: NCI-60 one-dose screen, 48 h (100 = growth as untreated, 0 = no growth, -100 = all killed)
Settings in all cases: 10 µM unless noted
DU-145 prostate = test system: DU-145 prostate
K-562 leukemia = test system: K-562 leukemia
MALME-3M melanoma = test system: MALME-3M melanoma
MDA-MB-231 breast = test system: MDA-MB-231 breast
RXF 393 renal = test system: RXF 393 renal
SF-268 CNS = test system: SF-268 CNS
SF-295 CNS = test system: SF-295 CNS
SF-539 CNS = test system: SF-539 CNS
UACC-257 melanoma = test system: UACC-257 melanoma
M14 melanoma = test system: M14 melanoma
HCT-15 colon = test system: HCT-15 colon
HT29 colon = test system: HT29 colon
SNB-75 CNS = test system: SNB-75 CNS
SNB-19 CNS = test system: SNB-19 CNS
U251 CNS = test system: U251 CNS
PC-3 prostate = test system: PC-3 prostate
SK-MEL-5 melanoma = test system: SK-MEL-5 melanoma
UACC-62 melanoma = test system: UACC-62 melanoma
LOX IMVI melanoma = test system: LOX IMVI melanoma
SK-MEL-28 melanoma = test system: SK-MEL-28 melanoma

Row | Compound | growth (DU-145 prostate) | growth (K-562 leukemia) | growth (MALME-3M melanoma) | growth (MDA-MB-231 breast) | growth (RXF 393 renal) | growth (SF-268 CNS) | growth (SF-295 CNS) | growth (SF-539 CNS) | growth (UACC-257 melanoma) | growth (M14 melanoma) | growth (HCT-15 colon) | growth (HT29 colon) | growth (SNB-75 CNS) | growth (SNB-19 CNS) | growth (U251 CNS) | growth (PC-3 prostate) | growth (SK-MEL-5 melanoma) | growth (UACC-62 melanoma) | growth (LOX IMVI melanoma) | growth (SK-MEL-28 melanoma)
1 | C#CCOc1cccc(Nc2ncnc3c(NC(=O)CCl)cccc23)c1 | 58.9% (inactive) | -21.7% (active) | -74.7% (active) | -25.6% (active) | 56.2% (inactive) | 3.94% (active) | 95.6% (inactive) | -91.3% (active) | 56.9% (inactive) | 5.19% (active) | -37.9% (active) | -77.1% (active) | 74.8% (inactive) | 20.1% (inactive) | -69.2% (active) | 2.88% (active) | -89.2% (active) | 21.8% (inactive) | -79.7% (active) | 75% (inactive)
2 | O=c1oc2ccccc2cc1-c1nn(-c2ccccc2)cc1/C=N/Nc1nc(-c2ccccc2)c(N=Nc2ccccc2)s1 | 76.8% (inactive) | 21.7% (inactive) | 77% (inactive) | 68.8% (inactive) | 98.1% (inactive) | 79.3% (inactive) | 70.9% (inactive) | 88.5% (inactive) | 86.5% (inactive) | 45.4% (inactive) | 41.9% (inactive) | 31.5% (inactive) | 26.6% (inactive) | 85.1% (inactive) | 47.6% (inactive) | 82.1% (inactive) | 79.7% (inactive) | 59.8% (inactive) | 70% (inactive) | 89% (inactive)
3 | CCN1C(=O)N(CC)C2C1NC(=S)N2/N=C/C=C/c1cccs1 (stereo not given) | 23% (inactive) | 11.2% (inactive) | 45.5% (inactive) | 26.6% (inactive) | -5.1% (active) | 66.2% (inactive) | 16.2% (inactive) | -16% (active) | 63.1% (inactive) | 12.3% (inactive) | 15.5% (inactive) | 5.58% (active) | 1.94% (active) | 27% (inactive) | 18.4% (inactive) | 35.2% (inactive) | 23.4% (inactive) | 24.5% (inactive) | 26.7% (inactive) | 49.2% (inactive)
4 | c1ccc2c(-c3cnn4cc(-c5ccc(N6CCNCC6)cc5)cnc34)ccnc2c1 | -83.4% (active) | -23.6% (active) | -89.5% (active) | -67.8% (active) | -77.5% (active) | -62.3% (active) | -93.5% (active) | -95.4% (active) | -72.1% (active) | -81.9% (active) | -55.6% (active) | -76.9% (active) | -96.9% (active) | -57.8% (active) | -79% (active) | -12% (active) | -84.7% (active) | -84.2% (active) | -85.8% (active) | -90.7% (active)
5 | C=C(C[n+]1ccccc1)[C@@H]1CC[C@]2(C(=O)OC)CC[C@]3(C)[C@H](CC[C@@H]4[C@@]5(C)CCC(=O)C(C)(C)[C@@H]5CC[C@]43C)[C@@H]12 | 101% (inactive) | 57.8% (inactive) | 75.2% (inactive) | 85.9% (inactive) | 99% (inactive) | 90.3% (inactive) | 103% (inactive) | 93.7% (inactive) | 53.4% (inactive) | 87% (inactive) | 104% (inactive) | 78% (inactive) | 83.9% (inactive) | 73.8% (inactive) | 82.8% (inactive) | 68% (inactive) | 80.2% (inactive) | 51.8% (inactive) | – | 69% (inactive)
6 | C=C1/C(=C\C=C2/CCC[C@]3(C)[C@@H]([C@H](C)CCCC(C)(C)O)CC[C@@H]23)C[C@@H](OC(=O)CBr)C[C@@H]1O | 92.7% (inactive) | 30.8% (inactive) | -67.3% (active) | 20.5% (inactive) | 93.3% (inactive) | 18% (inactive) | 94.6% (inactive) | -43.1% (active) | 99.3% (inactive) | 84.4% (inactive) | 54.6% (inactive) | 39.2% (inactive) | 49.1% (inactive) | 94.6% (inactive) | 70.6% (inactive) | 40% (inactive) | 84.7% (inactive) | 69% (inactive) | -50.9% (active) | 93.6% (inactive)
7 | O=C1C(c2c(O)[nH]c3ncccc23)=Nc2ccccc21 | 81.2% (inactive) | 85.5% (inactive) | 139% (inactive) | 78.3% (inactive) | 71.2% (inactive) | 84.4% (inactive) | 102% (inactive) | 90.9% (inactive) | 96.5% (inactive) | 93.7% (inactive) | 77.9% (inactive) | 93.8% (inactive) | 68.1% (inactive) | 96.4% (inactive) | 88.2% (inactive) | 73% (inactive) | 75.4% (inactive) | 79.6% (inactive) | 76.3% (inactive) | 123% (inactive)
8 | CN(CCNc1ccc(C(=N)N)cc1)c1ccc(C(=N)N)cc1 | 66.6% (inactive) | 74.4% (inactive) | 84.7% (inactive) | 91.8% (inactive) | 109% (inactive) | 99.4% (inactive) | 54.3% (inactive) | 101% (inactive) | 55.1% (inactive) | 96.1% (inactive) | 84.5% (inactive) | 101% (inactive) | 96.8% (inactive) | 104% (inactive) | 81.2% (inactive) | 82.2% (inactive) | 67% (inactive) | 72.6% (inactive) | 82.4% (inactive) | 94.8% (inactive)
9 | C#C[C@]1(O)CC[C@H]2[C@@H]3CC=C4c5sc(-c6ccccc6)nc5CC[C@]4(C)[C@H]3CC[C@@]21C | 96.1% (inactive) | 17.6% (inactive) | 97.5% (inactive) | 89% (inactive) | 32.3% (inactive) | 83.4% (inactive) | 41.4% (inactive) | 31.6% (inactive) | 84.6% (inactive) | 78.9% (inactive) | 52.3% (inactive) | 74.2% (inactive) | 63.6% (inactive) | 88% (inactive) | 69.8% (inactive) | 65.7% (inactive) | 97.4% (inactive) | 91.6% (inactive) | – | 61.2% (inactive)
10 | CN(C)CCOc1ccc(/C(=C(/CCCCCCCCCC[P+](c2ccccc2)(c2ccccc2)c2ccccc2)c2ccccc2)c2ccccc2)cc1 | -94.1% (active) | -39.3% (active) | -82.2% (active) | -83.4% (active) | -73.8% (active) | -72.1% (active) | -88.6% (active) | -88.9% (active) | -77.4% (active) | -79.6% (active) | -88.7% (active) | -68.5% (active) | -88.7% (active) | -92.1% (active) | -75% (active) | -86% (active) | -97.1% (active) | -82.7% (active) | -89.9% (active) | -94.1% (active)
11 | C#CC(F)(F)[C@]1(O)CCC2C3CCC4=CC(=O)CCC4=C3[C@@H](c3ccc(N(C)C)cc3)C[C@@]21C (stereo not given in full) | 104% (inactive) | 85.9% (inactive) | 103% (inactive) | 84.7% (inactive) | 98.1% (inactive) | 95.9% (inactive) | 86.2% (inactive) | 82.7% (inactive) | 80.9% (inactive) | 86.1% (inactive) | 90% (inactive) | 87.9% (inactive) | 73.9% (inactive) | 98.6% (inactive) | 89.3% (inactive) | 66% (inactive) | 84% (inactive) | 81% (inactive) | 96.2% (inactive) | 109% (inactive)
12 | COC1=C(OC)C(=O)C(CCCCCCCCCCO)=C(C)C1=O | 72% (inactive) | 45.7% (inactive) | 87% (inactive) | 42% (inactive) | 64% (inactive) | 64.2% (inactive) | 77.8% (inactive) | 74% (inactive) | 46% (inactive) | 92.7% (inactive) | 79.7% (inactive) | 105% (inactive) | 62.1% (inactive) | 93% (inactive) | 58.3% (inactive) | 69.5% (inactive) | – | 59.4% (inactive) | 11.5% (inactive) | 102% (inactive)
13 | COc1ccc(NC(=O)c2ccc(Cl)cc2Cl)cc1 | 95.1% (inactive) | 99% (inactive) | 104% (inactive) | 109% (inactive) | 108% (inactive) | 100% (inactive) | 102% (inactive) | 98.9% (inactive) | 96.8% (inactive) | 93.3% (inactive) | 94% (inactive) | 100% (inactive) | 89.9% (inactive) | 104% (inactive) | 92.2% (inactive) | 98.8% (inactive) | – | 96.3% (inactive) | 98.2% (inactive) | 105% (inactive)
14 | Cn1cc(-c2csc(-c3cn(C)c4ccc(F)cc34)n2)c2cnccc21 | -6.44% (active) | -60.3% (active) | -92.5% (active) | -33.1% (active) | -85.5% (active) | -60.3% (active) | -81.1% (active) | -92.5% (active) | -73.1% (active) | -80% (active) | -46.4% (active) | -66.8% (active) | -73% (active) | 3.63% (active) | -89.5% (active) | 10.5% (inactive) | -94.1% (active) | -69.4% (active) | – | -95.9% (active)

— PubChem BioAssay (NCI)
